Measurements published in the supplement of paper PMC6555819.

Tests used:
Assay in all cases: PBM binding z-score (relative to random genomic background probes); higher = stronger binding; sequences stand for … in GC…GCGATTGACAGCGTAGAATGAAGG
[1] = tested on: RARb homodimer (NR concentration 270 nM)
Outline: (§1)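 Each nuclear receptor dimer, without ligand, was incubated for 1 h on custom Agilent 4×180K protein-binding microarrays. Binding was detected with antibodies against each partner (one per run), and scanned fluorescence was regression-normalized. The binding z-scores are referenced to random human genomic background probes.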

[2] = tested on: RARg:RXRa (NR concentration 270 nM, RXRa partner concentration 90 nM)
Outline: as §1

[3] = tested on: RARg homodimer (NR concentration 270 nM)
Outline: as §1

[4] = tested on: RXRa DBDmut IVT, anti-RXR (DBD mutation: RXRa K156A/R161A, NR concentration 90 nM)
Outline: as §1

[5] = tested on: RXRa homodimer (NR concentration 180 nM)
Outline: as §1

[6] = tested on: THRa:RXRa (NR concentration 90 nM, RXRa partner concentration 90 nM)
Outline: as §1

[7] = tested on: THRa homodimer (NR concentration 90 nM)
Outline: as §1

[8] = tested on: VDR homodimer (NR concentration 270 nM)
Outline: as §1

## GCGACTGGGGCACCAGCAGGTTACCATAACTTAA
[1]
  PBM binding z-score: 0.971
[2]
  PBM binding z-score: 1.13
[3]
  PBM binding z-score: 0.678
[4]
  PBM binding z-score: -0.795
[5]
  PBM binding z-score: 0.401
[6]
  PBM binding z-score: 1.07
[7]
  PBM binding z-score: -0.0837
[8]
  PBM binding z-score: -0.699

## CCTCACGGGTCACTCCAGGTTATAGCATCGGAGT
[1]
  PBM binding z-score: 3.09
[2]
  PBM binding z-score: 4.28
[3]
  PBM binding z-score: 4.2
[4]
  PBM binding z-score: 1.49
[5]
  PBM binding z-score: 4.07
[6]
  PBM binding z-score: 4.79
[7]
  PBM binding z-score: 0.721
[8]
  PBM binding z-score: 1.94

## GCAGACAGGTGAAAAGCAGGTAACTCAGGGTGGC
[1]
  PBM binding z-score: 0.095
[2]
  PBM binding z-score: 0.178
[3]
  PBM binding z-score: -0.088
[4]
  PBM binding z-score: -0.616
[5]
  PBM binding z-score: 0.348
[6]
  PBM binding z-score: 1.28
[7]
  PBM binding z-score: -0.428
[8]
  PBM binding z-score: -0.329

## ACTATTACTTGAGACGAGGGCAACCGATAGGTTG
[1]
  PBM binding z-score: 1.67
[2]
  PBM binding z-score: 0.798
[3]
  PBM binding z-score: 0.981
[4]
  PBM binding z-score: 1.01
[5]
  PBM binding z-score: 0.63
[6]
  PBM binding z-score: 1.15
[7]
  PBM binding z-score: 1.02
[8]
  PBM binding z-score: 1.76

## TTACCACGGTGAGCTGAGGTCGTTGATCCAACTC
[1]
  PBM binding z-score: 0.63
[2]
  PBM binding z-score: 0.212
[3]
  PBM binding z-score: -0.116
[4]
  PBM binding z-score: -0.00262
[5]
  PBM binding z-score: 0.759
[6]
  PBM binding z-score: 3.24
[7]
  PBM binding z-score: 1.31
[8]
  PBM binding z-score: 1.64

## TCATATAGGTAATACACGTGAAAGTCGGCATCTA
[1]
  PBM binding z-score: 0.355
[2]
  PBM binding z-score: 0.577
[3]
  PBM binding z-score: 0.604
[4]
  PBM binding z-score: 1.92
[5]
  PBM binding z-score: 0.939
[6]
  PBM binding z-score: 0.156
[7]
  PBM binding z-score: -0.0139
[8]
  PBM binding z-score: 0.589

## ATCTCTAGGTAACAAAGTTCAGTGAATGCCGAAC
[1]
  PBM binding z-score: 2.76
[2]
  PBM binding z-score: 2.04
[3]
  PBM binding z-score: 1.99
[4]
  PBM binding z-score: 0.878
[5]
  PBM binding z-score: 1.36
[6]
  PBM binding z-score: 1.56
[7]
  PBM binding z-score: 0.601
[8]
  PBM binding z-score: 2.02
